Columns and labels:
Test in all cases: log2 ratio of Biotin-Ahx-Ub-VS probe labelling (fragment/DMSO); higher = less target engagement (more negative = stronger competition), active = hit call of the paper (q ≤ 0.05, log2 ratio ≤ -1)
Conditions in all cases: compound concentration: 200 uM; treatment time: 3 h
OTUD6B = molecular target: T1, OTUD6B (UniProt Q8N6M0)
T1 sequence (whole entry): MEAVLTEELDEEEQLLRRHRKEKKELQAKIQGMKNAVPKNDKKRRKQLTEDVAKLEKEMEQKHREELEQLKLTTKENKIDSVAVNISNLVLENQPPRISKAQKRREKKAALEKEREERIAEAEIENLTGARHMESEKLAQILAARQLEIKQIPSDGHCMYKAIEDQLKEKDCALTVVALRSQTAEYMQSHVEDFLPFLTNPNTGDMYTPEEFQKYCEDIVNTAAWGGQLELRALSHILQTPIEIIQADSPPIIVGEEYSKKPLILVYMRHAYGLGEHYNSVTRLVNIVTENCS
Outline: (§1)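 Labelling with Biotin-Ahx-Ub-VS (0.5 µM final, 1 h) followed a 3 h triplicate treatment of HEK293T lysate (495 µg per sample, Tris/CHAPS/IGEPAL buffer with protease inhibitors) with fragment at 200 µM or vehicle. Labelled DUBs were NeutrAvidin-enriched, digested with LysC and trypsin, and run by diaPASEF LC-MS/MS. The values, average log2 fragment/vehicle ratios by unpaired t-test, come from global-median-normalised Spectronaut label-free quantities. Proteins with ≥2 unique peptides were used.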

OTUD7B = molecular target: T2, OTUD7B (UniProt Q6GQQ9)
T2 sequence (whole entry): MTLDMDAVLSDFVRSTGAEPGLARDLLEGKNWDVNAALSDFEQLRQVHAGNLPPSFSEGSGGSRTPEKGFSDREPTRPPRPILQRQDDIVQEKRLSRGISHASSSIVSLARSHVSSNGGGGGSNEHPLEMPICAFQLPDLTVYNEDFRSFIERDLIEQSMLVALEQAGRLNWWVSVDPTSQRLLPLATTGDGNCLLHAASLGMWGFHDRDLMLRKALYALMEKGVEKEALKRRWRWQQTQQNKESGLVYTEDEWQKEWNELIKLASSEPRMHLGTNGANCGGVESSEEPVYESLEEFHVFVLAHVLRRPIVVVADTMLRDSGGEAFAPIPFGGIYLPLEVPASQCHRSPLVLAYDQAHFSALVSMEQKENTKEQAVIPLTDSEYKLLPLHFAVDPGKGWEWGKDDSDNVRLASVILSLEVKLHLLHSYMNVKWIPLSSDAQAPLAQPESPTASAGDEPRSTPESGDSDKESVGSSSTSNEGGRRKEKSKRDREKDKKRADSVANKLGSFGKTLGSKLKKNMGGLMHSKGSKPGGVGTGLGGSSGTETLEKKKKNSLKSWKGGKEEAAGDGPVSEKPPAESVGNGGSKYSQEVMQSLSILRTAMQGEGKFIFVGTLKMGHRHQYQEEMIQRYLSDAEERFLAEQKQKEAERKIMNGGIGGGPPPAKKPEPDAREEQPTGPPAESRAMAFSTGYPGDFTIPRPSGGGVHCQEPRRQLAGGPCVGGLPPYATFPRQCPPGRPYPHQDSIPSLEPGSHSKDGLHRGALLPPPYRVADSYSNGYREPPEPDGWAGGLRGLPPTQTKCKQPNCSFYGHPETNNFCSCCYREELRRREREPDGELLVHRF
Outline: as §1

PRPF8 = PRPF8 (UniProt Q6P2Q9)
Outline: as §1

PSMD7 = molecular target: T3, PSMD7 (UniProt P51665)
T3 sequence (whole entry): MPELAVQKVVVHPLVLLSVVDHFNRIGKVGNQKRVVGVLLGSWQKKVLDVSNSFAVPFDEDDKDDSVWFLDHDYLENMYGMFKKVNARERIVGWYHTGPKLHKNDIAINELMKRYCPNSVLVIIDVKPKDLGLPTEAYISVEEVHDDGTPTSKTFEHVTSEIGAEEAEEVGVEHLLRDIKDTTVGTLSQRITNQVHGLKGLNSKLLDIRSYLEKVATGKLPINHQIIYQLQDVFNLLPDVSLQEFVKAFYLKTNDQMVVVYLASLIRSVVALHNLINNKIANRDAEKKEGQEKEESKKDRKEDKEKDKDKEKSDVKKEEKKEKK
Outline: as §1

UCHL1 = UCHL1 (UniProt P09936)
Outline: as §1

UCHL3 = molecular target: T4, UCHL3 (UniProt P15374)
T4 sequence (whole entry): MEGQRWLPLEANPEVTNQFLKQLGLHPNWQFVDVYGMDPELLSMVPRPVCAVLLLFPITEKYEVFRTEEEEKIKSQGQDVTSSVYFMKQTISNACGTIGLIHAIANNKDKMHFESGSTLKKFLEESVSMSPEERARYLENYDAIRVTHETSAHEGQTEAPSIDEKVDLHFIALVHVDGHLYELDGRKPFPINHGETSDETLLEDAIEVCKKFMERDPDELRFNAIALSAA
Outline: as §1

UCHL5 = molecular target: T5, UCHL5 (UniProt Q9Y5K5)
T5 sequence (whole entry): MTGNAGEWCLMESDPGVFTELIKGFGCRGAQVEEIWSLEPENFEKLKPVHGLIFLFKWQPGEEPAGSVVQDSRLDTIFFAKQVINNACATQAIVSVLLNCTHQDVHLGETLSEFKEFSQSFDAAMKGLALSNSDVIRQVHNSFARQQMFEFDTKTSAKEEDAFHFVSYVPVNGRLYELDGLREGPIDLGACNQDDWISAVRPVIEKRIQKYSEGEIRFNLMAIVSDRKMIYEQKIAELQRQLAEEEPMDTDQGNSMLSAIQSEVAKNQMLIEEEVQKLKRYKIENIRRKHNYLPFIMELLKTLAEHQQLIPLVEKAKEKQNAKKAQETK
Outline: as §1

USP10 = USP10 (UniProt Q14694)
Outline: as §1

USP15 = molecular target: T6, USP15 (UniProt Q9Y4E8)
T6 sequence (whole entry): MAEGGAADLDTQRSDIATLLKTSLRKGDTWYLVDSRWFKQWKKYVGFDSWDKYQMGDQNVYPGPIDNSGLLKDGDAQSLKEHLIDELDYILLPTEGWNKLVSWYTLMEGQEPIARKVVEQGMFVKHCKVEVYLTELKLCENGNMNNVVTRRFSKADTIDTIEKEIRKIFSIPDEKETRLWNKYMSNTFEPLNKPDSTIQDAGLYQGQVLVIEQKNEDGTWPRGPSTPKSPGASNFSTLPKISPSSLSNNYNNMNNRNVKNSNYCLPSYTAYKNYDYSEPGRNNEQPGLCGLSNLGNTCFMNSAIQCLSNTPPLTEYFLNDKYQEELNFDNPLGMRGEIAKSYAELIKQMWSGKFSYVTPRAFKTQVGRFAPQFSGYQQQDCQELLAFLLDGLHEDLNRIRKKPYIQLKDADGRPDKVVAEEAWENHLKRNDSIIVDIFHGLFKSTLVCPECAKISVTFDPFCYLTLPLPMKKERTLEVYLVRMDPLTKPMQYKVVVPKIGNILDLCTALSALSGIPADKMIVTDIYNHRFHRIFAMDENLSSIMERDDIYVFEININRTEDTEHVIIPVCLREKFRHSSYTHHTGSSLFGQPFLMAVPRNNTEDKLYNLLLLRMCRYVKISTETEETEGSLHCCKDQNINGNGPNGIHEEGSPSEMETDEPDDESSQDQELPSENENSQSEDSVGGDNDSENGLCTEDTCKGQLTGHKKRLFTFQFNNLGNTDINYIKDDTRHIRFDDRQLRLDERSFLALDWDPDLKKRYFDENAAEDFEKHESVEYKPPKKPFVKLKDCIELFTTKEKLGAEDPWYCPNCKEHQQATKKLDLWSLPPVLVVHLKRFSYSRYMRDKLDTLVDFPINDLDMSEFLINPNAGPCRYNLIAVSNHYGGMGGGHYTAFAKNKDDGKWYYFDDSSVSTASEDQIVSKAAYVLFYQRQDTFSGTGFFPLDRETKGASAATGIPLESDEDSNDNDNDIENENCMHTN
Outline: as §1

USP16 = USP16 (UniProt Q9Y5T5)
Outline: as §1

Measured: log2 ratio of Biotin-Ahx-Ub-VS probe labelling

Sequence of USP16 (Q9Y5T5 whole entry, looked up): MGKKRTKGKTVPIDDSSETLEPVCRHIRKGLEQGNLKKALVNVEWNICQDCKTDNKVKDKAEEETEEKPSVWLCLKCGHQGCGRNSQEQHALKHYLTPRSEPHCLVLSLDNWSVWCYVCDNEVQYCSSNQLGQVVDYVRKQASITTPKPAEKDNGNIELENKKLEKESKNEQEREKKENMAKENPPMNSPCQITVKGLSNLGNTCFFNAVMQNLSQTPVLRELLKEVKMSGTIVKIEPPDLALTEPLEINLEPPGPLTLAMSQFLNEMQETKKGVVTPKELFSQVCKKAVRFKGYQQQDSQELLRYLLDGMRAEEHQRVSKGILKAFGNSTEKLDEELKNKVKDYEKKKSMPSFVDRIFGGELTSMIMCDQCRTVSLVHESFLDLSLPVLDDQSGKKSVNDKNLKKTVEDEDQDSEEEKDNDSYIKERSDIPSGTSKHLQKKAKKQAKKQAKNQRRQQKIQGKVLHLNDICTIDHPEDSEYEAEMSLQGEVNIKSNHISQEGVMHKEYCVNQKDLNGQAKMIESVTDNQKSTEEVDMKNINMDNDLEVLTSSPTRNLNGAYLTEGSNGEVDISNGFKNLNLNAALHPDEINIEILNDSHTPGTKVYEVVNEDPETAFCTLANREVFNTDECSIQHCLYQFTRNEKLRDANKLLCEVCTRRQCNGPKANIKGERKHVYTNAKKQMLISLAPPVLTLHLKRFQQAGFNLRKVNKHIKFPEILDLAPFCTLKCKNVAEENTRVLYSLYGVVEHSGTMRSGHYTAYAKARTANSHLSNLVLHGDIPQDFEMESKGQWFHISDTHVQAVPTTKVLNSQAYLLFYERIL
Sequence of USP10 (Q14694 whole entry): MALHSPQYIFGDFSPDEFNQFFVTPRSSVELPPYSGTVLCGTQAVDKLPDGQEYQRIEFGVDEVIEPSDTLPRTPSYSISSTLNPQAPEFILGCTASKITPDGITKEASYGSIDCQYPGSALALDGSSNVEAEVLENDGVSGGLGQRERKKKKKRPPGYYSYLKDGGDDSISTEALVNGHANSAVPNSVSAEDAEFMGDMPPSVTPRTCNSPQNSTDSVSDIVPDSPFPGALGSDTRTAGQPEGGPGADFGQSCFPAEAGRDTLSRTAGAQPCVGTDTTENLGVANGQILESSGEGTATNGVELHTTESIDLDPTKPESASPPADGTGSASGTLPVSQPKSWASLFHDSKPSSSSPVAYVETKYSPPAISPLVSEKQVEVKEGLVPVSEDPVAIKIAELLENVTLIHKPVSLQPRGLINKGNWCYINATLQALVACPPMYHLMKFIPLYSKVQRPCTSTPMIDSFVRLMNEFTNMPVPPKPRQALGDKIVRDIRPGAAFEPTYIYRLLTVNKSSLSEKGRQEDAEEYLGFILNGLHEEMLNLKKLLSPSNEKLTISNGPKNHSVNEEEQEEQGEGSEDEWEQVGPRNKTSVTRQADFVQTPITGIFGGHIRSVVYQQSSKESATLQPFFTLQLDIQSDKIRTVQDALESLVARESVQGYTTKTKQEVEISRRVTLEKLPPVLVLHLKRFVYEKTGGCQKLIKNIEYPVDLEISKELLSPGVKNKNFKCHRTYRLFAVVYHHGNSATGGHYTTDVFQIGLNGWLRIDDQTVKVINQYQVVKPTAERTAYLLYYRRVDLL
Sequence of UCHL1 (P09936 whole entry, looked up): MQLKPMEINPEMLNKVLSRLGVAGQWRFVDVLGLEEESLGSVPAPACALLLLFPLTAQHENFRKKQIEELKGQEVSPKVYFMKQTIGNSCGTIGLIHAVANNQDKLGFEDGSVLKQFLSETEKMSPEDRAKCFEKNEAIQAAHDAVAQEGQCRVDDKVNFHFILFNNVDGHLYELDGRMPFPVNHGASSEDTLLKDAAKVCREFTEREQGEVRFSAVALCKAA

O=C(CCl)NC(Cn1ccccc1=O)c1ccccc1 (stereo not given)
inactive: OTUD6B 0.102 | OTUD7B -0.332 | PRPF8 -0.224 | PSMD7 -0.094 | UCHL3 0.233 | UCHL5 -0.175 | USP10 -0.0324 | USP15 -0.0415 | USP16 -0.972
active: UCHL1 -1.61

From the supplement of paper PMC11732987, “Enantioselective OTUD7B fragment discovery through chemoproteomics screening and high-throughput optimisation” (Communications Chemistry, 2025)
